Measurements published in PubChem BioAssay (NCATS).
Records with an inconclusive call do not appear. Active and inactive are the calls of the source. Unless noted, the call rests on the fitted dose curve; in most records, active means well fitted curve in either direction with a large enough effect (not every such curve was filed as active); inconclusive means small, poorly fitted or top-dose-only effect, or another doubt; inactive means flat fitted curve, though single readings scatter.

Legend:
[1] = target: Lysosomal acid glucosylceramidase (Homo sapiens) (UniProt P04062); assay: Glucocerebrosidase-p2 (AID 348; in the data active means potency below about 10 µM; further: potency means the concentration at half of the fitted maximal effect); conditions: purified GBA, blue fluorogenic substrate, 40 min
Lysosomal acid glucosylceramidase (Homo sapiens), sequence (P04062 whole entry, looked up): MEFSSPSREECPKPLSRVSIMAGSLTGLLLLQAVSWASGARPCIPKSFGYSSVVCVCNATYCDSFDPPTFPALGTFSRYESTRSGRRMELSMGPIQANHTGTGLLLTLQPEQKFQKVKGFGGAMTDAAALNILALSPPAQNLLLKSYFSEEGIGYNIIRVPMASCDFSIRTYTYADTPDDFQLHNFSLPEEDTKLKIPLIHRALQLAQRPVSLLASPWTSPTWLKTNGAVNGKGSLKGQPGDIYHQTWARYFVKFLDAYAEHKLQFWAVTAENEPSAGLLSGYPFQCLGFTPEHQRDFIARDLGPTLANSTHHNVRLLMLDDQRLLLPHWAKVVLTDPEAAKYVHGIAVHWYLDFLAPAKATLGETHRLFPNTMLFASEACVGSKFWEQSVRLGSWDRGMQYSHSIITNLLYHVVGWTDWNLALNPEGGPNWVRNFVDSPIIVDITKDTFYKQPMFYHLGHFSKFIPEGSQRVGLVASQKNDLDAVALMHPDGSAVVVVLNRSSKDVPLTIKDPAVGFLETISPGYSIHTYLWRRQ
Method in brief: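 Compounds titrated from 0.6 nM upwards against 0.2 nM enzyme in pH 5.9 citric acid/KH2PO4, taurocholate, tween-20; blue fluorogenic substrate 80 uM, 40 min room temperature, stopped and read Ex 365/Em 440 for AC50.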

[2] = AP1 Signaling Pathway (AID 357); conditions: ME-180 AP-1-bla reporter, EGF-induced, beta-lactamase ratio, 5 h; at 7.69 µM (top of the series) unless noted;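 further: ME-180 reporter cells stimulated with EGF at its EC50 level; on the % scale 0 is the no-effect control and ±100 the full control effect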
Method in brief: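 Modulation of EGF-driven AP-1 transcription was assessed with a beta-lactamase reporter in ME-180 cells. Compound and EC50 EGF were co-incubated 5 hours at 37 °C before 2.5-hour CCF4 loading at room temperature and dual-emission reading.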

[3] = target: Cytochrome P450 1A2 (Homo sapiens) (UniProt P05177); assay: p450-cyp1a2 (AID 410; calls by dose curve;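 further: -100% = full effect of reference inhibitor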); conditions: recombinant CYP1A2, luciferin-ME demethylation, luminescence; series mostly up to 57 µM
Cytochrome P450 1A2 (Homo sapiens), sequence (P05177 whole entry, looked up): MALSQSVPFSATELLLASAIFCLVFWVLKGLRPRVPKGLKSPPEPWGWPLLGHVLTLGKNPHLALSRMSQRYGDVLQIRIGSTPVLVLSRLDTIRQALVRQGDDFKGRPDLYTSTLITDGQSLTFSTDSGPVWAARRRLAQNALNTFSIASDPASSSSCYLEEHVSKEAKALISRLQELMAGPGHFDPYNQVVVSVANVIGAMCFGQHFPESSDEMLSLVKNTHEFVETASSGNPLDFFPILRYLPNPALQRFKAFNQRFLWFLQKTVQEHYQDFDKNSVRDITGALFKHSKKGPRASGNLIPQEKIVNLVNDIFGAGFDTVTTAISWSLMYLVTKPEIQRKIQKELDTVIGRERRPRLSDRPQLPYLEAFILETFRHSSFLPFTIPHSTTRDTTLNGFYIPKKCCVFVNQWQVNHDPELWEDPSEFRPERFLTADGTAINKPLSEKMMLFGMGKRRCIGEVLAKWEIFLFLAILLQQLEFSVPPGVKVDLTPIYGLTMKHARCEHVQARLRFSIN
Method in brief: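 Inhibition was calculated relative to 57 uM furafylline (full inhibition). The reaction used human CYP1A2 at 20nM with Luciferin-ME at its Km, 100uM, driven by an NADPH-regenerating system for 60 min at room temperature.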

[4] = NFAT Signaling Pathway (AID 444); conditions: Jurkat NFAT-bla M1, carbachol, beta-lactamase ratio, 5 h; at 7.69 µM (top of the series) unless noted;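 further: carbachol stimulus at about its EC50 of 1 µM final; on the % scale 0 is the no-effect control and ±100 the full control effect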
Method in brief: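 Read-out: CCF4 FRET ratio (460 nm/530 nm) after 1 h RT dye loading, used for %activity and AC50 from titration series. Cells: Jurkat NFAT-β-lactamase/M1 line, treated with compound plus 1 uM carbachol for 5 h, 37 °C.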

[5] = Stat Signaling Pathway (AID 446); conditions: ME-180 SIE beta-lactamase reporter, IL-6 stimulated, 5 h; at 7.69 µM (top of the series) unless noted;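 further: ME-180 cervical cancer cells given 40 pM IL-6 alongside compound; SIE-controlled beta-lactamase reporter measured as 460/530 nm FRET emission ratio; on the % scale 0 is the no-effect control and ±100 the full control effect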
Method in brief: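 Reporter line: ME-180 cervical carcinoma, SIE-beta-lactamase. Treatment: compound with 40 pM IL-6, 5 hrs, 37 C, in low-serum OPTI-MEM with 10 mM HEPES pH 7.3. Detection: 460/530 nm fluorescence.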

[6] = target: Glucocorticoid receptor (Homo sapiens) (UniProt P04150); assay: GR-EFC Redistribution (AID 451; calls by dose curve; further: potency means the concentration at half of the fitted maximal effect); conditions: CHO-K1 GR-EFC translocation, beta-gal luminescence, 2 h
Glucocorticoid receptor (Homo sapiens), sequence (P04150 whole entry, looked up, the tested form may be a part): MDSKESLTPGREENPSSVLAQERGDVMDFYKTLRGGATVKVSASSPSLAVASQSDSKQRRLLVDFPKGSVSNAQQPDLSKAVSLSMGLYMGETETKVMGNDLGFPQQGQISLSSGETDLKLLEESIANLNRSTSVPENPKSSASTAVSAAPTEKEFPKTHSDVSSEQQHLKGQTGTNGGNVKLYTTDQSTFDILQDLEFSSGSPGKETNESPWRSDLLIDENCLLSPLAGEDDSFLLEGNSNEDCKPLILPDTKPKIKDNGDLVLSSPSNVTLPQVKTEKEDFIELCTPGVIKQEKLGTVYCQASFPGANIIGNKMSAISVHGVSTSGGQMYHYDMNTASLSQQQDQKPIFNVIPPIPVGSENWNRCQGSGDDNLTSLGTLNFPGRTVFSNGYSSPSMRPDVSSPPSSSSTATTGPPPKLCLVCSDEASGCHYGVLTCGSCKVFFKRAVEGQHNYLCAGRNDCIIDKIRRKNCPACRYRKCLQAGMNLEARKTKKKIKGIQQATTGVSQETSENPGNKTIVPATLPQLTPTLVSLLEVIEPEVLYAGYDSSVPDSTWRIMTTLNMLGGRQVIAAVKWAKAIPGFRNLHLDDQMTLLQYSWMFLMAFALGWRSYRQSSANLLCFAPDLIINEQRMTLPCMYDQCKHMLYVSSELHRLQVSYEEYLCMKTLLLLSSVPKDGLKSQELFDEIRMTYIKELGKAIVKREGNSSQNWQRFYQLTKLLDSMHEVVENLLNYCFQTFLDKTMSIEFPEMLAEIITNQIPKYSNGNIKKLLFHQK
Method in brief: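 Translocation of GR-ED fusion to nuclear EA restores b-gal, read by luminescence after 1 h room-temperature detection. Engineered CHO-K1 biosensor cells, 1,000/well, exposed 2 h at 37 C to titrations up to 46 uM final.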

[7] = target: Mitogen-activated protein kinase 10 (Mus musculus) (UniProt Q61831); assay: JNK3 AlphaScreen Assay (AID 530); conditions: JNK3 lysate, c-Jun phosphorylation; series mostly up to 57.1 µM;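 further: kinase came from lysate of stimulated human HepG2 cells; signal reports phosphorylation of biotinylated GST-cJun 1-79 at Ser73 with 10 µM ATP; on the % scale 0 is the no-effect control and ±100 the full control effect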
Method in brief: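 Room-temperature AlphaScreen kinase assay; pre-activated HepG2 lysate as JNK3 source, biotin-GST-cJun(1-79) substrate, 10 uM ATP, compound 15 min preincubation.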

[8] = target: 3',5'-cyclic-AMP phosphodiesterase 4B (Homo sapiens) (UniProt Q07343); assay: qHTS Assay for Inhibitors of PDE-IV (AID 607; active means well fitted activation curve with a large enough effect in the main read-out, with a control signal flat, not every such curve was filed as active; further: % of control where 0% means no effect); conditions: HEK293 ACTOne CNG channel cells, membrane potential fluorescence; series mostly up to 22.9 µM
3',5'-cyclic-AMP phosphodiesterase 4B (Homo sapiens), sequence (Q07343 whole entry, looked up): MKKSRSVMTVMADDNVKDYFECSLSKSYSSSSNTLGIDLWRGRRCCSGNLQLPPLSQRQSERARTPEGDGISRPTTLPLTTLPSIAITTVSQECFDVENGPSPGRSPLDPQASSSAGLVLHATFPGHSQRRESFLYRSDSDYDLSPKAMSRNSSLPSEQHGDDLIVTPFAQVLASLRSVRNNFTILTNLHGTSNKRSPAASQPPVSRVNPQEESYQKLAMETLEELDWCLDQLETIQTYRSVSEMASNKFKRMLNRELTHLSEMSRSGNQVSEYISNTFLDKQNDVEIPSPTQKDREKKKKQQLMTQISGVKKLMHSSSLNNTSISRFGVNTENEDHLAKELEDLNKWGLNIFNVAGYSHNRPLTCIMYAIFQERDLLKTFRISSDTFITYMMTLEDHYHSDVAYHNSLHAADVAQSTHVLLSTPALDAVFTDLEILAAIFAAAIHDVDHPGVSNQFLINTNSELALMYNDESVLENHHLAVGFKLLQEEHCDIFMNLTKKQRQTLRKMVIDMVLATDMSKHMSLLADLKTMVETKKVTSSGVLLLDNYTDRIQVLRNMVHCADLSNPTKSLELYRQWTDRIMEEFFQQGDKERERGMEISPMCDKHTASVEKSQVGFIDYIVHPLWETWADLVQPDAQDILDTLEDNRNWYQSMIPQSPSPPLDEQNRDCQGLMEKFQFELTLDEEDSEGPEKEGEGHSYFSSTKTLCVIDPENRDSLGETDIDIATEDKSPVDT
Method in brief: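 Cell-based read-out of cAMP via a modified cyclic nucleotide-gated channel and membrane potential dye (535/590 nm) in HEK293 cells expressing PDE4 endogenously. Compounds tested up to 22.9 uM final; 100 uM RO 20-1724 reference.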

[9] = target: Cytochrome P450 2C9 (Homo sapiens) (UniProt P11712); assay: qHTS Assay for Inhibitors and Substrates of Cytochrome P450 2C9 (AID 883; active means well fitted curve in the direction sought with a large enough effect; an effect the other way counts as inactive or inconclusive; further: nearly all actives have a fitted effect of over 60% in size; further: potency means the concentration at half of the fitted maximal effect); conditions: recombinant CYP2C9, luciferin-H luminescence, 60 min; series mostly up to 57.1 µM
Cytochrome P450 2C9 (Homo sapiens), sequence (P11712 whole entry, looked up): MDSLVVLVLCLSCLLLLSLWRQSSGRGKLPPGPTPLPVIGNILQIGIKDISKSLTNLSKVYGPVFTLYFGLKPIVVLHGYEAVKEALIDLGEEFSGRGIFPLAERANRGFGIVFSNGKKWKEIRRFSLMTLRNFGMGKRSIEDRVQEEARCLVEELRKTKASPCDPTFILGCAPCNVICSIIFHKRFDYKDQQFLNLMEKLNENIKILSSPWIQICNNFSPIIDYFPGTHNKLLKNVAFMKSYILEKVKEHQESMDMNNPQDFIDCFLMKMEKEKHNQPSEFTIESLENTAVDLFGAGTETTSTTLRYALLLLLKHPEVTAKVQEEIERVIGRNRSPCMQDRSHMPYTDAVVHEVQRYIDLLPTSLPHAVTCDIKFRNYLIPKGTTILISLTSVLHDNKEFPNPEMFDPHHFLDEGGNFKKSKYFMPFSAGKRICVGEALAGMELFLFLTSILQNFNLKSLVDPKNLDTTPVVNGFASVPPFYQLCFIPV
Method in brief: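 Inhibition of CYP2C9 is scored as loss of luminescence, with 57uM sulphaphenazole defining 100% inhibition. Substrate Luciferin-H is used at 100uM, equal to its KM; enzyme at 10nM in 25mM KPO4, 60 min at 37C with NADPH regeneration.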

[10] = target: Cytochrome P450 3A4 (Homo sapiens) (UniProt P08684); assay: qHTS Assay for Inhibitors and Substrates of Cytochrome P450 3A4 (AID 884; active means well fitted curve in the direction sought with a large enough effect; an effect the other way counts as inactive or inconclusive; further: on the % scale 0 is the no-effect control and ±100 the full control effect; nearly all actives have a fitted effect of over 50% in size); conditions: recombinant CYP3A4, Luciferin-PPXE luminescence; series mostly up to 57.1 µM
Cytochrome P450 3A4 (Homo sapiens), sequence (P08684 whole entry, looked up): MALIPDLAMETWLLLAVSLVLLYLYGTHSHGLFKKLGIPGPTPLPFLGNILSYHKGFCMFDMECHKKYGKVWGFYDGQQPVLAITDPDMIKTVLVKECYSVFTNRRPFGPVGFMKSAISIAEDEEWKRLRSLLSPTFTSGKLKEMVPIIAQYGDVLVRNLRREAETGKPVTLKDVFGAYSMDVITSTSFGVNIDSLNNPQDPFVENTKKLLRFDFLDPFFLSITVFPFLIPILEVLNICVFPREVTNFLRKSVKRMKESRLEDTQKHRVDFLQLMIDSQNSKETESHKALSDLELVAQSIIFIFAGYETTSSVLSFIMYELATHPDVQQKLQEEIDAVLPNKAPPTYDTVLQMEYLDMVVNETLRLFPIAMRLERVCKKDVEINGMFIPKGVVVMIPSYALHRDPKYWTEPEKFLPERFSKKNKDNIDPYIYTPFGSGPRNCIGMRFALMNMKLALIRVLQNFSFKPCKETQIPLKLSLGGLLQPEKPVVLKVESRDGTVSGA
Method in brief: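 20 nM human CYP3A4 with 25 uM Luciferin-PPXE (at KM) in 200 mM KPO4, preincubated 10 min with compound; NADPH regeneration started a 60 min RT reaction. Luciferin detected by luminescence, normalized to 57 uM ketoconazole as full inhibition.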

[11] = target: Cytochrome P450 3A4 (Homo sapiens) (UniProt P08684); assay: qHTS Assay for Activators of Cytochrome P450 3A4 (AID 885; active means well fitted curve in the direction sought with a large enough effect; an effect the other way counts as inactive or inconclusive; further: nearly all actives have a fitted effect of over 65% in size; further: potency means the concentration at half of the fitted maximal effect); conditions: recombinant CYP3A4, Luciferin-PPXE luminescence, 60 min; series mostly up to 57.1 µM
Method in brief: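 Signal was normalized against complete inhibition by 57 uM ketoconazole. The reaction used 20nM CYP3A4 with 25uM Luciferin-PPXE, 10-min compound preincubation and a 60-min NADPH-supported step at RT.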

[12] = qHTS Assay for Lipid Storage Modulators (AID 1519; calls by dose curve); conditions: Drosophila S3 cells, BODIPY lipid droplet/cell ratio, laser cytometry, cells loaded with oleic acid; for activity change, negative = inhibition: at 57.5 µM (top of the series)
Method in brief: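 Cells seeded at 5,000 per well were treated with compounds over a concentration series and loaded with oleic acid (400 uM, as added). Lipid droplet fluorescence (488 nm excitation, 500-530 nm channel) was read by laser-scanning cytometry and normalized to 20 uM Triacsin C.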

[13] = Primary qHTS for small molecule stabilizers of the endoplasmic reticulum resident proteome: Secreted ER Calcium Modulated Protein (SERCaMP) assay (AID 1508630; active means well fitted curve in the direction sought with a large enough effect; an effect the other way counts as inactive or inconclusive; further: on the % scale 0 is the no-effect control and ±100 the full control effect); conditions: SH-SY5Y GLuc-SERCaMP (Gaussia luciferase released on ER calcium loss) secretion, thapsigargin, luminescence; series mostly up to 38.4 µM
Method in brief: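 GLuc-SERCaMP-expressing SH-SY5Y cells, pretreated 16 h with compound, are challenged with thapsigargin to empty ER calcium stores; after 4 h, coelenterazine is added directly to the medium and luminescence is imaged.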

[14] = target: Cytochrome P450 2D6 (Homo sapiens) (UniProt P10635); assay: qHTS Assay for Inhibitors and Substrates of Cytochrome P450 2D6 (AID 891; active means well fitted curve in the direction sought with a large enough effect; an effect the other way counts as inactive or inconclusive; further: potency means the concentration at half of the fitted maximal effect; nearly all actives have a fitted effect of over 60% in size); conditions: recombinant CYP2D6, luciferin-ME EGE luminescence; series mostly up to 57.1 µM
Cytochrome P450 2D6 (Homo sapiens), sequence (P10635 whole entry, looked up): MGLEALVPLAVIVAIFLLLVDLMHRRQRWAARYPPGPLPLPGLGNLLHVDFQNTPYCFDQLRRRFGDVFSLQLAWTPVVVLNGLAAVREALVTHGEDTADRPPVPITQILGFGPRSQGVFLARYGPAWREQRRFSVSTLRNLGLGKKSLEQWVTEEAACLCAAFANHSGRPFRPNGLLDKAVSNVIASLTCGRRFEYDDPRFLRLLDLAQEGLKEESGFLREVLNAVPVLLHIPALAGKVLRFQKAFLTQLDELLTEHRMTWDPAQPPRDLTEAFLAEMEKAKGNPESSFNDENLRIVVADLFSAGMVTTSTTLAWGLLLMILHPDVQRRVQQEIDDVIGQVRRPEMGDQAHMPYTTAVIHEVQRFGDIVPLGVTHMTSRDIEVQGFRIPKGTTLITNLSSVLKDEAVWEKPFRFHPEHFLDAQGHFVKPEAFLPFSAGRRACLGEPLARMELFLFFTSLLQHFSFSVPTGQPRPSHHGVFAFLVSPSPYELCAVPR
Method in brief: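 Human CYP2D6 (5 nM) with 30 uM Luciferin-ME EGE (at Km) in 100 mM KPO4, compound preincubated 10 min, then NADPH regeneration system for 60 min at room temperature. Luciferin read by luminescence; normalized to 1.43 uM quinidine.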

[15] = target: Cytochrome P450 2C19 (Homo sapiens) (UniProt P33261); assay: qHTS Assay for Inhibitors and Substrates of Cytochrome P450 2C19 (AID 899; active means well fitted curve in the direction sought with a large enough effect; an effect the other way counts as inactive or inconclusive; further: on the % scale 0 is the no-effect control and ±100 the full control effect; nearly all actives have a fitted effect of over 60% in size); conditions: recombinant CYP2C19, luciferin-H EGE luminescence; series mostly up to 57.1 µM
Cytochrome P450 2C19 (Homo sapiens), sequence (P33261 whole entry, looked up): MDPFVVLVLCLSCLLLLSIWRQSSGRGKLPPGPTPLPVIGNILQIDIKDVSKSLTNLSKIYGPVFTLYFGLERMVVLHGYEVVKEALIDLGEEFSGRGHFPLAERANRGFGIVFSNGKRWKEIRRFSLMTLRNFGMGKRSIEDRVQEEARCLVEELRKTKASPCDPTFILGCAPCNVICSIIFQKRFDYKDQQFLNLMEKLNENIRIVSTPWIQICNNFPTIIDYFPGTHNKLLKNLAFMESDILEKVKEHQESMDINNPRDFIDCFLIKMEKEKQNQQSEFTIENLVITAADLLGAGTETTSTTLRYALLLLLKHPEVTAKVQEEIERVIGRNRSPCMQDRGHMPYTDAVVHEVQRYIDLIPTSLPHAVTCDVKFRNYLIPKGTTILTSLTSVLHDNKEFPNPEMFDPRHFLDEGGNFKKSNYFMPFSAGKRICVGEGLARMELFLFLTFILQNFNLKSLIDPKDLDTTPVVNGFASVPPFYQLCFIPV
Method in brief: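 5nM enzyme + 10uM Luciferin-H EGE (=KM), 50mM KPO4; cpd pin-transferred, 10 min 37C; NADPH regen, 60 min 37C; stopped w/ luciferin detection reagent, 20 min; luminescence. Normalized to 57uM ketoconazole (AC100).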

[16] = measured here: cell count channel max response
[17] = measured here: lipid channel max response

O=S(=O)(c1ccccc1)N1CCC2(CCN(C(c3ccccc3)c3ccccc3)CC2)CC1
22.7%: max response [12, 17]
active: Potency [9] 0.501 µM | Potency [11] 12.6 µM
inactive: Potency [1] > 11.4 µM | activity change, negative = inhibition [2] -13.4% | Potency [3] | activity change, negative = inhibition [4] -19.9% | activity, negative = inhibition [5] -5.59% | Potency [6] > 46 µM | outcome [7] | Potency [8] | Potency [10] | activity change, negative = inhibition [12] 6.93% | Potency [13]
11.2%: max response [12, 16]

CC(=O)N1CCC2(CC1)CN(c1ccncc1)C2
inactive: Potency [1] > 11.4 µM | activity change, negative = inhibition [2] -4.3% | Potency [3] | activity change, negative = inhibition [4] 0.609% | activity, negative = inhibition [5] 0.403% | Potency [6] > 46 µM | outcome [7] | Potency [8] | Potency [9] | activity change, negative = inhibition [12] 2.66% | Potency [13]
11.6%: max response [12, 16]
16.2%: max response [12, 17]

CS(=O)(=O)N1CCC[C@@]2(CCN(C(=O)Nc3ccccc3)C2)C1
16.4%: max response [12, 16]
17.6%: max response [12, 17]
inactive: Potency [1] > 11.4 µM | activity change, negative = inhibition [2] -1.88% | Potency [3] | activity change, negative = inhibition [4] 17.3% | activity, negative = inhibition [5] -10.3% | Potency [6] > 46 µM | outcome [7] | Potency [8] | activity change, negative = inhibition [12] 0.904% | Potency [13]

Cc1noc(C)c1C(=O)N1CCC2(CCN(C(=O)Nc3ccccc3)CC2)CC1
4.81%: max response [12, 17]
inactive: Potency [1] > 11.4 µM | activity change, negative = inhibition [2] -7.04% | Potency [3] | activity change, negative = inhibition [4] -2.66% | activity, negative = inhibition [5] -7.75% | Potency [6] > 46 µM | outcome [7] | Potency [8] | Potency [10] | activity change, negative = inhibition [12] 3.9% | Potency [13]
-0.903%: max response [12, 16]

COCC(=O)N1CCC2(CC1)CN(C(c1ccccc1)c1ccccc1)C2
inactive: Potency [1] > 11.4 µM | activity change, negative = inhibition [2] 3.82% | Potency [3] | activity change, negative = inhibition [4] 11.6% | activity, negative = inhibition [5] -8.6% | Potency [6] > 46 µM | outcome [7] | Potency [8] | Potency [10] | activity change, negative = inhibition [12] 2.84% | Potency [13]
active: Potency [11] 25.1 µM | Potency [14] 2.51 µM
-11.5%: max response [12, 16]
-6.58%: max response [12, 17]

O=C(c1cc(C(F)(F)F)cc(C(F)(F)F)c1)N1CCC2(CCN(Cc3nccs3)CC2)CC1
16.9%: max response [12, 16]
inactive: Potency [1] > 11.4 µM | activity change, negative = inhibition [2] -2.3% | Potency [3] | activity change, negative = inhibition [4] -17.7% | activity, negative = inhibition [5] -29.1% | Potency [6] > 46 µM | outcome [7] | Potency [8] | Potency [10] | activity change, negative = inhibition [12] 1.84% | Potency [13]
21.6%: max response [12, 17]

O=C(Nc1ccccc1)N1CC[C@@]2(CCCN(C(=O)c3cnccn3)C2)C1
16%: max response [12, 17]
inactive: Potency [1] > 11.4 µM | activity change, negative = inhibition [2] 6.39% | Potency [3] | activity change, negative = inhibition [4] 7.42% | activity, negative = inhibition [5] -0.789% | Potency [6] > 46 µM | outcome [7] | Potency [8] | Potency [11] | activity change, negative = inhibition [12] 1.67% | Potency [13]
12.8%: max response [12, 16]

Cc1noc(C)c1C(=O)N1CCC2(CCCN(C(=O)NC(C)C)C2)CC1
0.437%: max response [12, 16]
10.1%: max response [12, 17]
inactive: Potency [1] > 11.4 µM | activity change, negative = inhibition [2] 10.5% | Potency [3] | activity change, negative = inhibition [4] 8.68% | activity, negative = inhibition [5] -2.07% | Potency [6] > 46 µM | outcome [7] | Potency [8] | Potency [9] | Potency [15] | activity change, negative = inhibition [12] 6.76% | Potency [13]
